Measured values taken from PubChem BioAssay (Tox21).
Several values for one entry are separate records, joined by “and”; a condition that tells them apart may be missing. Equal entries are not always repeated. Results filed as inconclusive are left out. A structure can be active in one record and inactive in another. Activity calls are given as the source filed them. Unless noted, calls come from the whole dose curve; as a rule, active = well fitted curve in the direction sought with a large enough effect in the repeat runs; inconclusive = weak or mixed curves; inactive = no such curve, though single readings can be large; an effect the other way counts as inactive or inconclusive.

Columns and labels:
[1] = qHTS assay to identify small molecule agonists of the peroxisome proliferator-activated receptor delta (PPARd) signaling pathway - cell viability counter screen (AID 743211); note: nearly all actives have a fitted effect of over 55% in size; note: potency is the fitted concentration of half-maximal effect
How it was run: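 In the same wells used for beta-lactamase reporter measurement, cytotoxicity is scored by CellTiter-Glo. HEK293H PPARd-bla cells receive compound for 17 h at 37C following a 5 h settling period.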

[2] = qHTS assay to identify small molecule antagonists of the peroxisome proliferator-activated receptor delta (PPARd) signaling pathway - cell viability counter screen (AID 743213); note: nearly all actives have a fitted effect of over 50% in size; note: potency is the fitted concentration of half-maximal effect
How it was run: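 HEK293H cells with the PPARd UAS-bla reporter, co-treated 17 h at 37 C with compounds and L165041 (300 nM final), were lysed with CellTiter-Glo. Luminescence indicated viable cell content.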

[3] = qHTS assay to identify small molecule antagonists of the farnesoid-X-receptor (FXR) signaling pathway - cell viability counter screen (AID 743221; active = well fitted cell-killing curve with a large enough effect in the repeat runs, not every such curve was filed as active; note: nearly all actives have a fitted effect of over 50% in size; note: potency is the fitted concentration of half-maximal effect)
How it was run: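 Here viability was scored by luminescence after CellTiter-Glo addition to wells already read for beta-lactamase. Prior treatment: compound plus CDCA (50 uM final), 16 h, 37 C, HEK 293T FXR-bla cells.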

[4] = qHTS assay to identify small molecule agonists of the vitamin D receptor (VDR) signaling pathway - cell viability counter screen (AID 743224); note: nearly all actives have a fitted effect of over 50% in size; note: potency is the fitted concentration of half-maximal effect
How it was run: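 Counter screen for cytotoxicity: VDR-bla cells at 2,000 cells/well, 16 h compound exposure, then CellTiter-Glo luminescence after the beta-lactamase measurement.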

[5] = qHTS assay to identify small molecule antagonists of the vitamin D receptor (VDR) signaling pathway - cell viability counter screen (AID 743225); note: nearly all actives have a fitted effect of over 50% in size; note: potency is the fitted concentration of half-maximal effect
How it was run: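 Compounds were pinned onto VDR-bla HEK 293T cells together with 1-alpha,25-dihydroxyvitamin D3 at 3 nM final. After 16 h at 37C and 5% CO2 plus the reporter readout, cell viability was measured by CellTiter-Glo luminescence (30 min, room temperature).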

[6] = qHTS assay to identify small molecule agonists of the endoplasmic reticulum stress response signaling pathway (AID 1159516; active = well fitted activation curve with a large enough effect in the signal ratio in the repeat runs, not every such curve was filed as active; the % refers to the signal ratio)
How it was run: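 For this screen, HeLa cells stably carrying beta-lactamase under the ER stress response element received test compounds, positive controls or DMSO for 5 hr at 37 C; B/G FRET substrate was then added and dual-wavelength emission recorded.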

[7] = qHTS assay to identify small molecule agonists of the endoplasmic reticulum stress response signaling pathway - cell viability counter screen (AID 1159517; calls by dose curve; note: nearly all actives have a fitted effect of over 50% in size; note: potency is the fitted concentration of half-maximal effect)
How it was run: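 Steps: seed 1,500 ESRE-bla HeLa cells per well; incubate overnight at 37 C, 5% CO2; add compounds in DMSO for 5 hr; run FRET substrate 2 hr RT; add CellTiter-Glo, wait 30 min, read luminescence.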

[8] = qHTS assay to identify small molecule antagonists of the retinoid-related orphan receptor gamma (ROR-gamma) signaling pathway - cell viability counter screen (AID 1159520); note: nearly all actives have a fitted effect of over 50% in size; note: potency is the fitted concentration of half-maximal effect
How it was run: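 Tet-on ROR gamma CHO cells were given compounds for 2 hr, then doxycycline hyclate at 1 uM final, and incubated 16 hr at 37 C. Viability was measured as ATP content by CellTiter-Glo luminescence.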

[9] = target: Nuclear receptor ROR-gamma (Homo sapiens) (UniProt P51449); assay: qHTS assay to identify small molecule antagonists of the retinoid-related orphan receptor gamma (ROR-gamma) signaling pathway (AID 1159521; note: nearly all actives have a fitted effect of over 50% in size; note: potency is the fitted concentration of half-maximal effect)
How it was run: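 Test compounds were applied to Tet-on RORγ CHO cells 2 h ahead of doxycycline hyclate (1 uM final). Luciferase reporter activity was quantified by luminescence after 16 h at 37 C and 5% CO2.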

[10] = qHTS assay to identify small molecule agonists of the AP-1 signaling pathway - cell viability counter screen (AID 1159525; calls by dose curve; note: nearly all actives have a fitted effect of over 55% in size; note: potency is the fitted concentration of half-maximal effect)
How it was run: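 Same-well cytotoxicity counter screen of the Tox21 10K library in ME-180 cells. The readout is ATP-dependent luminescence after 5 h compound treatment. Data are normalised to DMSO and tetra n-octyl ammonium bromide controls.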

[11] = qHTS assay to identify small molecule agonists of the AP-1 signaling pathway (AID 1159526; calls by dose curve)
[12] = target: Retinoic acid receptor RXR-alpha (Homo sapiens) (UniProt P19793); assay: qHTS assay to identify small molecule agonists of the RXR signaling pathway (AID 1159527; calls by dose curve; note: nearly all actives have a fitted effect of over 35% in size)
How it was run: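 Using 9-cis retinoic acid as the reference agonist, chemicals were tested in HEK 293T cells […] for 16 hr; substrate loading lasted 2 hr at room temperature.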

[13] = target: Peroxisome proliferator-activated receptor delta (Homo sapiens) (UniProt Q03181); assay: qHTS assay to identify small molecule agonists of the peroxisome proliferator-activated receptor delta (PPARd) signaling pathway (AID 743212; calls by dose curve)
How it was run: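 Read-out: beta-lactamase FRET fluorescence after 2 h room-temperature incubation with LiveBLAzer B/G substrate. Cells were HEK293H carrying a UAS-bla reporter for PPARd, treated at 37 C with DMSO-dissolved compounds.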

[14] = qHTS assay to identify small molecule agonists of the farnesoid-X-receptor (FXR) signaling pathway - cell viability counter screen (AID 743218); note: nearly all actives have a fitted effect of over 45% in size; note: potency is the fitted concentration of half-maximal effect
How it was run: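 Same-well cytotoxicity check on FXR-UAS-bla HEK 293T cells: 5 h attachment, 16 h compound at 37 C, CellTiter-Glo luminescence read at room temperature after 30 min.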

[15] = target: Vitamin D3 receptor (Homo sapiens) (UniProt P11473); assay: qHTS assay to identify small molecule agonists of the vitamin D receptor (VDR) signaling pathway (AID 743222; calls by dose curve)
How it was run: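 Using LiveBLAzer B/G FRET detection, agonism was scored in VDR-bla cells exposed overnight (16 h, 37C) to DMSO-dissolved compounds; substrate incubation was 2 h at room temperature.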

[16] = target: Vitamin D3 receptor (Homo sapiens) (UniProt P11473); assay: qHTS assay to identify small molecule antagonists of the vitamin D receptor (VDR) signaling pathway (AID 743223; active = well fitted inhibition curve with a large enough effect in the signal ratio in the repeat runs, not every such curve was filed as active; the % refers to the signal ratio)
How it was run: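 Inhibition of agonist-driven VDR signalling is scored in VDR-bla cells: 3 nM final 1alpha,25-dihydroxyvitamin D3 plus compound, 16 h at 37C, then beta-lactamase detection by FRET substrate fluorescence after 2 h.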

[17] = qHTS assay to identify small molecule agonists of the NFkB signaling pathway - cell viability counter screen (AID 1159515; calls by dose curve; note: potency is the fitted concentration of half-maximal effect; nearly all actives have a fitted effect of over 55% in size)
How it was run: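 Counter screen run alongside the NFkB-bla agonist assay: ME-180 reporter cells exposed to compounds for 5 hr, then lysed with CellTiter-Glo in the same wells. Luminescence, read after 30 min, reflects viable cells.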

[18] = target: Peroxisome proliferator-activated receptor delta (Homo sapiens) (UniProt Q03181); assay: qHTS assay to identify small molecule antagonists of the peroxisome proliferator-activated receptor delta (PPARd) signaling pathway (AID 743215; active = well fitted inhibition curve with a large enough effect in the signal ratio in the repeat runs, not every such curve was filed as active; the % refers to the signal ratio;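 note: cells stimulated with agonist L165041 at 300 nM final during compound exposure; series mostly up to about 62 µM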)
How it was run: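 Screen format: qHTS, antagonist mode. HEK293H PPARd-bla cells received compound and 300 nM L165041 (final), 17 h, 37 C. Beta-lactamase detected via FRET substrate fluorescence, 2 h, room temperature.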

[19] = target: Bile acid receptor (Homo sapiens) (UniProt Q96RI1); assay: qHTS assay to identify small molecule antagonists of the farnesoid-X-receptor (FXR) signaling pathway (AID 743217; active = well fitted inhibition curve with a large enough effect in the signal ratio in the repeat runs, not every such curve was filed as active; the % refers to the signal ratio)
How it was run: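 Quantitative HTS, beta-lactamase reporter format: FXR-UAS-bla HEK 293T cells co-treated 16 h at 37 °C with compounds and 50 uM final chenodeoxycholic acid, then read by B/G FRET fluorescence.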

[20] = target: Bile acid receptor (Homo sapiens) (UniProt Q96RI1); assay: qHTS assay to identify small molecule agonists of the farnesoid-X-receptor (FXR) signaling pathway (AID 743220; active = well fitted activation curve with a large enough effect in the signal ratio in the repeat runs, not every such curve was filed as active; the % refers to the signal ratio)
How it was run: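 FXR-UAS-bla HEK 293T cells carrying a UAS-driven beta-lactamase reporter were plated for 5 h at 37C/5% CO2, then exposed to DMSO-dissolved Tox21 10K compounds for 16 h at 37C. A LiveBLAzer B/G FRET substrate was loaded for 2 h at room temperature before fluorescence reading.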

Measured: Potency

Sequence of Vitamin D3 receptor (Homo sapiens) (P11473 whole entry, looked up): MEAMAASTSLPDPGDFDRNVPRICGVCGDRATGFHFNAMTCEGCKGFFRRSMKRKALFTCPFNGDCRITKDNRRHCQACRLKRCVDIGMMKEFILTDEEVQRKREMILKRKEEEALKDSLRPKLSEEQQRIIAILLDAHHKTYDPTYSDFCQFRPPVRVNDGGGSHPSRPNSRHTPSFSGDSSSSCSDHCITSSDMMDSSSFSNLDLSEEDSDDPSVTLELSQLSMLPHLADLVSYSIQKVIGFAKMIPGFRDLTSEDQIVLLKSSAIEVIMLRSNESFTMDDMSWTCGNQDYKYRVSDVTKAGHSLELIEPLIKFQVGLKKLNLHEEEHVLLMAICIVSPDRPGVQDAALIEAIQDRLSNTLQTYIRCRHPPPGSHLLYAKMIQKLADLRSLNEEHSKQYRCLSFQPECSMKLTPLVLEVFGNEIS
Sequence of Retinoic acid receptor RXR-alpha (Homo sapiens) (P19793 whole entry, looked up): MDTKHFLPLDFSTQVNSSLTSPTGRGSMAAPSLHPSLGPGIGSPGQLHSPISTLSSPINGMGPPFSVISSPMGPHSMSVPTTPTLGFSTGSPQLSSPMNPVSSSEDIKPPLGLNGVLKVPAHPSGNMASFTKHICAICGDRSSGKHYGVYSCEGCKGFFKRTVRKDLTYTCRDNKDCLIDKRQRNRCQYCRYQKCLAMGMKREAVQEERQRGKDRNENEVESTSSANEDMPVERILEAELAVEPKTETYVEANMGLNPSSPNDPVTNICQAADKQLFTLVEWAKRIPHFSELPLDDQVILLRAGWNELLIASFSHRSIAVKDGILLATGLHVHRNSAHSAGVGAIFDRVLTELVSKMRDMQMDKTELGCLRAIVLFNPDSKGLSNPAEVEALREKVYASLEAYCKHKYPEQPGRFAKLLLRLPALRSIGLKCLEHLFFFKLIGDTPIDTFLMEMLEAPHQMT
Sequence of Peroxisome proliferator-activated receptor delta (Homo sapiens) (Q03181 whole entry, looked up): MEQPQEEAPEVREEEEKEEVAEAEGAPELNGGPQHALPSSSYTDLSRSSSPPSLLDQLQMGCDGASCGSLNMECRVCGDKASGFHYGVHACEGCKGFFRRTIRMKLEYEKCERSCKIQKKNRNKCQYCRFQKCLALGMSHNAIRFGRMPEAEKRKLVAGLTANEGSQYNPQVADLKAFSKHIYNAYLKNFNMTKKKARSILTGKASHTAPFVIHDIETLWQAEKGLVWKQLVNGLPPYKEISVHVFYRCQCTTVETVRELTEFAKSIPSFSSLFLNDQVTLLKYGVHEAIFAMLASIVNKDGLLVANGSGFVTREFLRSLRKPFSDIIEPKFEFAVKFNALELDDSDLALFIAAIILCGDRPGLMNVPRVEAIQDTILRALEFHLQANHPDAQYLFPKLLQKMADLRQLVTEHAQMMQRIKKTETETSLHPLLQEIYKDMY
Sequence of Bile acid receptor (Homo sapiens) (Q96RI1 whole entry, looked up): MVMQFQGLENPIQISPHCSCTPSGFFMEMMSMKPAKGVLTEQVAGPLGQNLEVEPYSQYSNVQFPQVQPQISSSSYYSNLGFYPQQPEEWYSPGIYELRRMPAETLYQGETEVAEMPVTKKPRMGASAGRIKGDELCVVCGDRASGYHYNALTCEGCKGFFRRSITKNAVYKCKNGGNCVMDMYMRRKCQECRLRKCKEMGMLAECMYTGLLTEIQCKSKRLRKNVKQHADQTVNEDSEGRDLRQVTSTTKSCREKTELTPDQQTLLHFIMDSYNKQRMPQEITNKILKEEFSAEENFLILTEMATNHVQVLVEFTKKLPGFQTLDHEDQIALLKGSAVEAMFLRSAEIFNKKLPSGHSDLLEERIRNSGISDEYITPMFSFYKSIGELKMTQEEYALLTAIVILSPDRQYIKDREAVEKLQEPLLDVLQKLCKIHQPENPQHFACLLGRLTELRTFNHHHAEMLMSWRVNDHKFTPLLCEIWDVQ

CC(c1ccc(O)cc1)c1ccc(O)cc1
inactive and 61.1 µM (active): [9]
not listed: [13] | [14] | [15] | [16] | [17] | [18] | [19] | [20]
inactive: all other assays above

S=C(SSC(=S)N1CCCCC1)N1CCCCC1
inactive: [6] | [7]
active: [1] 188 nM | [2] 0.168 µM | [3] 0.211 µM | [4] 0.168 µM | [8] 0.188 µM

CCCCCCCCCCCCBr
active: [14] 13.8 µM | [3] 43.6 µM
not listed: [5] | [10] | [12] | [17] | [18] | [19] | [20]
inactive: all other assays above

CN(C)C(=S)[S-].CN(C)C(=S)[S-].[Cu+2]
active: [1] 946 nM | [2] 3.36 µM | [14] 0.946 µM | [3] 2.38 µM | [4] 1.5 µM | [5] 4.74 µM | [17] 4.74 µM | [10] 6.7 µM

BrC(Br)Br
not listed: [12] | [16] | [17]
inactive: all other assays above

NNC(=O)c1ccccc1
not listed: [4] | [15] | [16] | [17] | [19] | [20]
inactive: all other assays above

CN(C)CCc1c[nH]c2ccc(O)cc12
not listed: [1] | [4] | [7] | [9] | [12] | [15] | [17] | [20]
inactive: all other assays above

COc1ccc(N)cc1N
active: [9] 7.08 µM and 14.7 µM
50.5 µM (active) and inactive: [10]
inactive: [13] | [14] | [3] | [15] | [16] | [5] | [6] | [7] | [12]

O=C(O)COc1nc(Cl)c(Cl)cc1Cl
inactive: [1] | [20] | [3] | [6] | [8] | [10] | [11]

CS(=O)(=O)c1ccc(C(=O)C2C(=O)CCCC2=O)c([N+](=O)[O-])c1
inactive: [1] | [20] | [3] | [6] | [8] | [10]

Cc1cc(SCc2sc(-c3ccc(C(F)(F)F)c(F)c3)nc2C)ccc1OCC(=O)O
inactive: [3] | [6] | [8] | [9]
active: [1] 38900 nM | [2] 12.3 µM | [4] 49 µM | [5] 21.9 µM

ClC1=C(Cl)C2(Cl)C3C(Cl)C(Cl)CC3C1(Cl)C2(Cl)Cl (configuration not stated)
inactive: [15]
active: [1] 21.8 µM and 24.5 µM | [2] 49 µM | [14] 48.8 µM and 54.9 µM | [3] 61.6 µM | [4] 24.5 µM and 17.4 µM | [5] 54.8 µM and 49 µM | [7] 49 µM | [8] 68.4 µM | [9] 27.2 µM and 61.1 µM | [10] 24.5 µM and 34.7 µM

O=C1NCN(c2ccccc2)C12CCN(CC1COc3ccccc3O1)CC2 (configuration not stated)
inactive: [13] | [18] | [3] | [16] | [4] | [5] | [6] | [8] | [9] | [10] | [11]
